FBW7 activator: FBW7 E3 ligase activators, primary screen, biochemical, AlphaScreen, human; F-box/WD repeat-containing protein 7 (Homo sapiens), Q969H0; normalized activity (activation), % at 26.1 µM; AlphaScreen FBW7–phospho-cyclin E peptide binding, activator screen; actives 0.13% (n = 650,000); AID 1259310, 2017; in the data active = normalized activity above about 1.9%;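 note: purified mutant Fbw7 with reduced substrate affinity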
Target sequence (Q969H0 whole entry, looked up): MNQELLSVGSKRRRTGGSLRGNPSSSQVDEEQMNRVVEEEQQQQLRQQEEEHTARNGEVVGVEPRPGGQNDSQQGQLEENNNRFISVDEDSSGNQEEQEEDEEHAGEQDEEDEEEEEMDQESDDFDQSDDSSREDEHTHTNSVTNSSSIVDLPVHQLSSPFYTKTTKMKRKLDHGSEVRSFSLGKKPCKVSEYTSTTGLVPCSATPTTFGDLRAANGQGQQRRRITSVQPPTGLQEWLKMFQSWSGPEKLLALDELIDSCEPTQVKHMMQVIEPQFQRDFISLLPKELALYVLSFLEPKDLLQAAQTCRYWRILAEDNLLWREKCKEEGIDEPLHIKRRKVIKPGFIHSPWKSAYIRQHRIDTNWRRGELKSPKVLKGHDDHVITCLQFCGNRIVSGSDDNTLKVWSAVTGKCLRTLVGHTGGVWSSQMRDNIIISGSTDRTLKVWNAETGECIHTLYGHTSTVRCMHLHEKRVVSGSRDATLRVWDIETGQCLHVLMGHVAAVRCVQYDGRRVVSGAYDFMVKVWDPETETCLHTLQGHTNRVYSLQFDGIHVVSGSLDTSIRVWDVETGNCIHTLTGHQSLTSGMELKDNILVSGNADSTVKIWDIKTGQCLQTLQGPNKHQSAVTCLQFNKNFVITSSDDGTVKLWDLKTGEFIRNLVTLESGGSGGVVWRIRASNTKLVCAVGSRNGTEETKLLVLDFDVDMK
MITF inh: MITF inhibitors, primary screen, biochemical, AlphaScreen, human; actives 0.91% (n = 650,000); Microphthalmia-associated transcription factor (Homo sapiens), O75030; AlphaScreen MITF homodimerization, bead proximity signal; inhibition, % at 2.6 µM; in the data active = inhibition above about 50%;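 note: 0% = vehicle wells with protein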
TEAD-YAP inh: TEAD-YAP interaction inhibition, primary screen, TEAD-YAP interaction inhibitor project, luminescence, HEK-TIYL cells | TEAD-Gal4/YAP UAS-luciferase luminescence | inhibition, % at 9.12 µM | actives 1.4% (n = 640,000) | AID 1259422, 2018; in the data active = inhibition above about 32%;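 note: 0% = median of test compound wells and 100% = reference inhibitor wells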
GPR151 ag: activators of human GPR151, primary screen, cell-based, PathHunter beta-arrestin, luminescence; activation, % at 11.2 µM; PathHunter beta-arrestin GPR151 cells; actives 1% (n = 650,000); G-protein coupled receptor 151 (Homo sapiens), Q8TDV0; in the data active = activation above about 4.9%;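 note: 0% = median of compound wells and 100% = cells with positive control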
GPR151 confirm: GPR151 activators, triplicate retest, confirmation, cell-based, PathHunter beta-arrestin, luminescence; 6,700 tested, under 10 active; AID 1508609, 2020; activation, % at 11.2 µM; shares compounds with GPR151 ag; GPR151 PathHunter beta-arrestin cells, 90 min; % of EA-reagent control over plate median;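 active = mean percent activation across replicates above the confirmation screen cutoff of 4.91%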
GPR119 ag: GPR119 activators in beta-arrestin cells, counter-screen for GPR151 activator project, cell-based, PathHunter beta-arrestin, luminescence, triplicate | shares compounds with GPR151 ag | 90 min; 0 = compound-well median, 100 = enzyme-acceptor control | activation, % at 11.2 µM | actives 0.3% (n = 6,700);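 active = mean percent activation in the counterscreen above 29.09%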;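 note: counterscreen on off-target GPR119 to flag nonselective hits from the GPR151 activator screen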
The depositor's hits bear a star. An excerpt weighted towards active compounds, which were near 3.5% of everything screened.

CC1CN(C(=O)CCC(=O)N2CCN(c3ccccn3)CC2)c2ccccc2O1 (configuration not stated) was read as FBW7 activator 0, MITF inh -7, TEAD-YAP inh -2, GPR151 ag 6.1*, GPR151 confirm 0 and GPR119 ag 0.
`COc1ccccc1C(=O)Nc1ccnn1C1CCN(Cc2ccc3nsnc3c2)CC1` gave FBW7 activator 0, MITF inh 5, TEAD-YAP inh 6, GPR151 ag 5.6*, GPR151 confirm 1 and GPR119 ag 7.
O=C(Nc1cccc(Cl)c1)O/N=C\c1ccncc1 was read as FBW7 activator 0, MITF inh -1, TEAD-YAP inh -11, GPR151 ag 5.2*, GPR151 confirm -1 and GPR119 ag 2.
`O=C(Nc1cc2c3c(c1)CCN3C(=O)CC2)c1ccc(F)cc1` gave FBW7 activator 0, MITF inh 21, TEAD-YAP inh 11 and GPR151 ag 2.
Screening CC(=O)N1CCN(CC(=O)Nc2ccc(-c3nc4ccc(C)cc4s3)cc2)CC1 returned FBW7 activator 0, MITF inh -6, TEAD-YAP inh -11 and GPR151 ag 0.
CC1=C(C(=O)N2CCN(Cc3ccc4c(c3)OCO4)CC2)C2(CCC(C)CC2)OC1=O (configuration not stated) was read as FBW7 activator 0, MITF inh 11, TEAD-YAP inh -2, GPR151 ag 6.5*, GPR151 confirm 0 and GPR119 ag -1.
`C=CCCC(=O)NCc1cc(NS(=O)(=O)c2ccccc2Cl)cc(C(=O)OC)c1` gave FBW7 activator 1, MITF inh 1, TEAD-YAP inh 3 and GPR151 ag 0.
`O=C(Nc1nnc(-c2ccco2)o1)c1nc2ccccc2s1` gave FBW7 activator 0, MITF inh 4, TEAD-YAP inh -31, GPR151 ag 4.9*, GPR151 confirm 0 and GPR119 ag -1.
CCN(CC)CCNC1CCN(c2ccc(NC(=O)c3cccc(Cl)c3)cc2)CC1 was read as FBW7 activator 0, MITF inh 14, TEAD-YAP inh -35 and GPR151 ag 1.
Screening COc1ccc(CCNC(=O)c2cccc(NCCN3CCOCC3)n2)cc1 returned FBW7 activator 0, MITF inh -4, TEAD-YAP inh 4 and GPR151 ag -1.
Screening Cc1ccc(N2CCN(c3ncnc4c3cnn4-c3ccc(C)cc3C)CC2C)cc1 (configuration not stated) returned FBW7 activator 0, MITF inh 0, TEAD-YAP inh -6 and GPR151 ag -1.
CCN(CC)c1nc(Nc2nc3ccccc3n2C)nc(NC2CC2)n1 was read as FBW7 activator 0, MITF inh 17, TEAD-YAP inh 6, GPR151 ag 7.5*, GPR151 confirm 0 and GPR119 ag 1.
For O=C(CCN1C(=O)C2C3C=CC(C3)C2C1=O)N1CCN(c2ccccc2F)CC1 (configuration not stated) the results were FBW7 activator 0, MITF inh 13, TEAD-YAP inh 3, GPR151 ag 5.1*, GPR151 confirm 0 and GPR119 ag -6.
`CC(Sc1nc(-c2ccccc2)nc2c1c(=O)n(C)c(=O)n2C)C(=O)O` (configuration not stated) gave FBW7 activator 0, MITF inh -5, TEAD-YAP inh 2 and GPR151 ag 0.
`O=C(NCCCN1CCCC1=O)c1ccc2c(c1)N(Cc1ccccc1)CCS2` gave FBW7 activator 0, MITF inh 3, TEAD-YAP inh -16 and GPR151 ag 0.
`FC(F)(F)c1ccc(Cn2cnc3c(NC4CCN(Cc5ccccc5)CC4)nc(-c4csc5ccccc45)nc32)cc1` gave FBW7 activator 0, MITF inh -3, TEAD-YAP inh 8, GPR151 ag 7.0*, GPR151 confirm 0 and GPR119 ag 3.
